Reference: PubChem BioAssay (NCATS)
Records with an inconclusive call do not appear. Calls of active or inactive are those of the source. The call rests on the fitted dose curve; in most records, active means well fitted inhibition curve with a large enough effect; inconclusive means small, poorly fitted or top-dose-only effect; inactive means no such curve, though single readings can be large or run the other way.

Assay: Primary fluorescence-based thiol-reactive (MSTI) qHTS assay for identification of artifact compounds. (AID 1845221);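 further: thiol-reactive compounds lower the probe fluorescence signal; nearly all actives have a fitted effect of over 65% in size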
Details: MSTI thiol-reactivity probe, 1 h; series mostly up to 53.8 µM
Source text: PI: Alexander Tropsha Ph.D.
UNC Eshelman School of Pharmacy
University of North Carolina, Chapel Hill, North Carolina
Hits from high-throughput screening (HTS) of chemical libraries are often false positives due to their interference with the assay detection technology. In response to this problem, we generated the largest publicly available library of chemical liabilities and developed a free webtool to predict HTS artifacts, both of which are described herein. More specifically, we generated, curated, and integrated HTS datasets for thiol reactivity, redox activity, and luciferase (firefly and nano) activity. Using these curated datasets, we developed and validated several Quantitative Structure-Interference Relationship (QSIR) models to predict nuisance behavior. […] These models were employed for virtual profiling of the National Center for Advancing Translational Science's (NCATS) in-house library, and 256 compounds for each assay were selected for the experimental validation of nuisance behavior. The BA for these external predictions ranged from 58 to 78% for compounds within the applicability domains of the models. […] The models developed in this study, along with aggregation models previously developed by our group (SCAM Detective) were implemented in "Liability Predictor," an online tool which may be used as part of chemical library design or for triaging HTS hits. Both the models and the curated datasets are publicly available at https://liability.mml.unc.edu/.
SEQUENCE No. (e.g., 1, 2, 3, etc.); […] (e.g., Cells, Incubation, Reagent, etc.); VALUE; DESCRIPTION.
1; Reagent; 4 uL; […].
2; Compounds and control; 16 nL; Kalypsis pin tool (Wako USA) equipped with a 1536-well pin head.
4; Detection; Fluorescence, ViewLux microplate reader, 525 nm excitation, 598 nm emission.
NOTES (numbers refer to Sequence numbers above)
1. Assays determining (E)-2-(4-mercaptostyryl)-1,3,3-trimethyl-3H-indol-1-ium (MSTI) reactivity were performed as previously described in the literature with modifications for the quick identification of compounds reacting with thiol. In brief, 4 uL of MSTI or positive control Acetyl-MSTI (final concentrations of 4 uM and 4 uM, respectively) in assay buffer (2% DMSO in 1X PBS pH 7.4) was dispensed into all wells of a 1536-well assay plate (solid-bottom black plate; Greiner Bio One, Monroe, NC).
2. A Wako Pin-tool (Wako Automation, Richmond, VA) was used to transfer 16 nL of compounds (consisting of 7-plates in qHTS format, final concentration range 18.3 nM to 114 uM) or control MLS001163887 (final concentration range 1.22 nM to 40 uM).
3. Plates were centrifuged (121xg, 15 seconds) and incubated for 1 hour at room temperature protected from light.
4. Samples were read for fluorescence (Ex/Em = 525(20)/598(25) nm) on a ViewLux CCD imager (PerkinElmer). Data were normalized to Acetyl-MSTI (0% activity) and MSTI (100% activity) and the resulting percent inhibition data were fitted to a 4-parameter Hill equation using NCATS in-house software.

| SMILES | outcome |
| --- | --- |
| CCCCC1C(=O)NC(=O)N(C2CCCCC2)C1=O (stereo not drawn) | inactive |
| O=C(O)CCCCCCNC1c2ccccc2CCc2ccccc21 | inactive |
| CCCC[N+]1(C)[C@@H]2CC(OC(=O)[C@H](CO)c3ccccc3)C[C@H]1[C@@H]1O[C@@H]12 (stereo partly drawn) | inactive |
| O=C(N[C@H]1N=C(c2ccccc2F)c2cccc3c2N(CC3)C1=O)c1cc2ccccc2[nH]1 | inactive |
| C[C@]12CC[C@H](O)CC1=CC[C@@H]1[C@@H]2CC[C@]2(C)C(=O)CC[C@@H]12 | inactive |
| CCOC(=O)c1ncn2c1CN(C)C(=O)c1c(I)cccc1-2 | inactive |
| CCCOC(=O)Cc1ccc(OCC(=O)N(CC)CC)c(OC)c1 | inactive |
| Cc1nnc2n1-c1sc(CCc3ccc(CC(C)C)cc3)cc1C(c1ccccc1Cl)=NC2C (stereo not drawn) | inactive |
| COc1ccc2c(C(=O)c3ccc(Cl)cc3)c(C)n(CC(=O)O)c2c1 | inactive |
| O=C(N[C@@H]1N=C(c2ccccc2F)c2cccc3c2N(CC3)C1=O)c1cc2ccccc2[nH]1 | inactive |
| CCOC(=O)c1cncn1C(C)c1ccccc1 (stereo not drawn) | inactive |
| CCOC(=O)NC(C)(C)Cc1ccc(Cl)cc1 | inactive |
| CC[C@H]1C[C@H]2[C@@H]3CCC4=CC(=O)CC[C@@H]4[C@H]3CC[C@]2(C)[C@H]1O | inactive |
